Test results published in the supplement of paper PMC8728848.
Many of the other results were omitted from the sample, so the strongest signals are more common in it than they were.

Columns and labels:
Test in all cases: glycan array binding signal (z-score within array); higher = stronger binding
Details in all cases: glycan notation: IUPAC condensed, linker removed
[1] = target: Fuc(a1-2)Gal(b1-3)GalNAc(a1-3)[Fuc(a1-2)]Gal(b1-4)Glc
Procedure, shortened: (§1)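 The binding signal is a Z-score computed within each array and averaged over linkers. Arrays of the same protein sequence at different concentrations or buffers were also averaged together. Data originate from 3228 arrays in the Consortium for Functional Glycomics database, kept only where the protein sequence was available.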

[2] = target: Fuc(a1-2)Gal(b1-4)Fuc(a1-3)]GlcNAc(b1-2)Man(a1-3)[Fuc(a1-2)Gal(b1-4)[Fuc(a1-3)]GlcNAc(b1-2)Man(a1-6)]Man(b1-4)GlcNAc(b1-4)GlcNAc
Procedure, shortened: as §1

[3] = target: Fuc(a1-2)Gal(b1-4)[Fuc(a1-3)]GlcNAc(b1-2)Man(a1-3)[Fuc(a1-2)Gal(b1-4)[Fuc(a1-3)]GlcNAc(b1-2)Man(a1-6)]Man(b1-4)GlcNAc(b1-4)[Fuc(a1-6)]GlcNAc
Procedure, shortened: as §1

[4] = target: Fuc(a1-2)Gal(b1-4)[Fuc(a1-3)]GlcNAc(b1-3)Gal(b1-4)[Fuc(a1-3)]GlcNAc(b1-3)Gal(b1-4)[Fuc(a1-3)]GlcNAc
Procedure, shortened: as §1

[5] = target: Fuc(a1-2)Gal6S(b1-4)Glc
Procedure, shortened: as §1

[6] = target: Fuc(a1-2)[Gal(a1-3)]Gal(b1-3)GalNAc(b1-3)Gal(a1-4)Gal(b1-4)Glc
Procedure, shortened: as §1

[7] = target: Fuc(a1-2)[Gal(a1-3)]Gal(b1-4)[Fuc(a1-3)]Glc
Procedure, shortened: as §1

[8] = target: Fuc(a1-2)[Gal(a1-3)]Gal(b1-4)[Fuc(a1-3)]GlcNAc
Procedure, shortened: as §1

[9] = target: Fuc(a1-2)[GalNAc(a1-3)]Gal(b1-3)GlcNAc(b1-3)GalNAc
Procedure, shortened: as §1

[10] = target: Fuc(a1-2)[GalNAc(a1-3)]Gal(b1-4)Glc
Procedure, shortened: as §1

[11] = target: Fuc(a1-3)GlcNAc
Procedure, shortened: as §1

[12] = target: Fuc(a1-3)[Gal(b1-4)]GlcNAc6S
Procedure, shortened: as §1

[13] = target: Gal(b1-3)Gal(b1-4)GlcNAc
Procedure, shortened: as §1

[14] = target: Gal(b1-3)GlcNAc(a1-6)Gal(b1-4)GlcNAc
Procedure, shortened: as §1

[15] = target: Gal(b1-3)GlcNAc(b1-6)GalNAc
Procedure, shortened: as §1

[16] = target: Gal(b1-4)GlcNAc(b1-2)Man(a1-3)[Gal(b1-4)GlcNAc(b1-2)Man(a1-6)]Man(b1-4)GlcNAc(b1-4)[Fuc(a1-6)]GlcNAc
Procedure, shortened: as §1

[17] = target: Gal(b1-4)GlcNAc(b1-3)Gal(b1-4)GlcNAc
Procedure, shortened: as §1

[18] = target: Gal(b1-4)GlcNAc(b1-3)Gal(b1-4)GlcNAc(b1-3)Gal(b1-4)GlcNAc(b1-2)[Gal(b1-4)GlcNAc(b1-3)Gal(b1-4)GlcNAc(b1-3)Gal(b1-4)GlcNAc(b1-6)]Man(a1-6)[Gal(b1-4)GlcNAc(b1-3)Gal(b1-4)GlcNAc(b1-3)Gal(b1-4)GlcNAc(b1-2)Man(a1-3)]Man(b1-4)GlcNAc(b1-4)[Fuc(a1-6)]GlcNAc
Procedure, shortened: as §1

[19] = target: Gal(b1-4)GlcNAc(b1-3)Gal(b1-4)GlcNAc(b1-3)Gal(b1-4)GlcNAc(b1-3)Gal(b1-4)GlcNAc(b1-2)Man(a1-3)[Gal(b1-4)GlcNAc(b1-3)Gal(b1-4)GlcNAc(b1-3)Gal(b1-4)GlcNAc(b1-3)Gal(b1-4)GlcNAc(b1-2)Man(a1-6)]Man(b1-4)GlcNAc(b1-4)GlcNAc
Procedure, shortened: as §1

[20] = target: Gal(b1-4)GlcNAc(b1-3)GalNAc
Procedure, shortened: as §1

[21] = target: Gal(b1-4)GlcNAc6P
Procedure, shortened: as §1

[22] = target: Gal3S(b1-4)[Fuc(a1-3)]Glc6S
Procedure, shortened: as §1

[23] = target: GlcA(b1-6)Gal
Procedure, shortened: as §1

[24] = target: GlcNAc(a1-3)Gal(b1-4)GlcNAc
Procedure, shortened: as §1

[25] = target: GlcNAc(a1-4)Gal(b1-4)GlcNAc(b1-3)Gal(b1-4)Glc
Procedure, shortened: as §1

[26] = target: GlcNAc(b1-2)Man(a1-3)[GlcNAc(b1-4)][GlcNAc(b1-2)Man(a1-6)]Man(b1-4)GlcNAc(b1-4)GlcNAc
Procedure, shortened: as §1

[27] = target: GlcNAc(b1-2)[GlcNAc(b1-4)]Man(a1-3)[GlcNAc(b1-4)][GlcNAc(b1-2)[GlcNAc(b1-6)]Man(a1-6)]Man(b1-4)GlcNAc(b1-4)GlcNAc
Procedure, shortened: as §1

[28] = target: GlcNAc(b1-3)Gal(b1-4)GlcNAc(b1-2)Man(a1-3)[GlcNAc(b1-3)Gal(b1-4)GlcNAc(b1-2)Man(a1-6)]Man(b1-4)GlcNAc(b1-4)[Fuc(a1-6)]GlcNAc
Procedure, shortened: as §1

B1: LlpA (Arthrobacter sp) (protein)
chain: MGSSHHHHHHSSGLVPRGSHMTLHPETALRPGAAATSPNSRYRLLYQTDGNLVLYGPDGPLWDSGTNGHGAGACIMQADGNLVLYGPNDEYVWDTETDNNPGSRLVIQDDGNAVIYRPDGSPLWATETCQPPGSADSHVLQSGSTLTPTHGIRSANGLYGLLYQTDGNLVFYGPDGPLWDSGTNGRGAGACIMQPDGNLVLYGPHDEYVWDTETDNNPGSRLVIQDDGNAVIYRPDGNPTWVTGTH
What does the source list for B1?
glycan array binding signal (z-score) [1]: -0.605; glycan array binding signal (z-score) [2]: 1.72; glycan array binding signal (z-score) [3]: 1.97; glycan array binding signal (z-score) [4]: -0.294; glycan array binding signal (z-score) [5]: 0.733; glycan array binding signal (z-score) [6]: -0.344; glycan array binding signal (z-score) [7]: -1.15; glycan array binding signal (z-score) [8]: 0.864; glycan array binding signal (z-score) [9]: 2.37; glycan array binding signal (z-score) [10]: -0.96; glycan array binding signal (z-score) [11]: -0.654; glycan array binding signal (z-score) [12]: 1.84; glycan array binding signal (z-score) [13]: 0.043; glycan array binding signal (z-score) [14]: -0.211; glycan array binding signal (z-score) [15]: -0.718; glycan array binding signal (z-score) [16]: 1.04; glycan array binding signal (z-score) [17]: -0.238; glycan array binding signal (z-score) [18]: 0.644; glycan array binding signal (z-score) [19]: -0.527; glycan array binding signal (z-score) [20]: -0.295; glycan array binding signal (z-score) [21]: 0.159; glycan array binding signal (z-score) [22]: 2.1; glycan array binding signal (z-score) [23]: 0.793; glycan array binding signal (z-score) [24]: 0.79; glycan array binding signal (z-score) [25]: 0.389; glycan array binding signal (z-score) [26]: -0.798; glycan array binding signal (z-score) [27]: -0.159; glycan array binding signal (z-score) [28]: 0.596
